Measured values reported in PubChem BioAssay (NCATS).
Results filed as inconclusive are left out. The source made the active and inactive calls. Calls follow the shape of the dose curve; as a rule, active = well fitted curve in the direction sought with a large enough effect; inconclusive = small, poorly fitted or top-dose-only effect, or another doubt; inactive = no such curve, though single readings can be large; an effect the other way counts as inactive or inconclusive.

Experiments:
[1] = Primary redox qHTS assay for identification of artifact compounds. (AID 1845223)
How it was run: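 Redox-cycling detection via DTT (250 uM final) oxidation coupled to Amplex Red (25 uM)/HRP (250 mU/mL) in HBSS. 15 min preincubation plus 30 min after DTT, room temperature. Ex/Em 525/598 nm; 4-parameter Hill fit against DMSO and 10 uM DA3003.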

[2] = Quantitative High-Throughput drug screen in 47 multiple myeloma cell lines against the NCATS MIPE library collection: FR4_PLB cell viability assay (AID 1918924; also: potency is read from the fitted curve at half-maximal effect; nearly all actives have a fitted effect of over 35% in size)
How it was run: (§1)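 Approved and investigational drugs from MIPE 4.0 were added by pin tool to 500 cells per well. After 48 hours at 37C, ATP-based CellTiter-Glo luminescence indicated remaining viability.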

[3] = Quantitative High-Throughput drug screen in 47 multiple myeloma cell lines against the NCATS MIPE library collection: Delta47_JCRB cell viability assay (AID 1918925; also: potency is read from the fitted curve at half-maximal effect; nearly all actives have a fitted effect of over 45% in size)
How it was run: (§2)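 Viability readout: CellTiter-Glo luminescence following 5 min room-temperature incubation with reagent. Prior exposure: 48 h, 37C, humidified 5% CO2, 500 cells per well.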

[4] = Quantitative High-Throughput drug screen in 47 multiple myeloma cell lines against the NCATS MIPE library collection: EJM_DSMZ cell viability assay (AID 1918926; also: potency is read from the fitted curve at half-maximal effect; nearly all actives have a fitted effect of over 30% in size)
How it was run: as §2

[5] = Quantitative High-Throughput drug screen in 47 multiple myeloma cell lines against the NCATS MIPE library collection: AMO1_DSMZ cell viability assay (AID 1918927; also: nearly all actives have a fitted effect of over 30% in size; also: potency is read from the fitted curve at half-maximal effect)
How it was run: as §2

[6] = Quantitative High-Throughput drug screen in 47 multiple myeloma cell lines against the NCATS MIPE library collection: ARP1_JJKsccF8 cell viability assay (AID 1918928; also: potency is read from the fitted curve at half-maximal effect; nearly all actives have a fitted effect of over 40% in size)
How it was run: (§3)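 Viability screen: myeloma cells (500/well) incubated 48 h at 37 °C, humidified 5% CO2, with pinned library compounds; CellTiter-Glo added, luminescence read; DMSO wells set 100%, medium-only wells 0%.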

[7] = Quantitative High-Throughput drug screen in 47 multiple myeloma cell lines against the NCATS MIPE library collection: ARD_JJKsccE7 cell viability assay (AID 1918929; also: potency is read from the fitted curve at half-maximal effect;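 as to viability: 100% = DMSO-only wells and 0% = media-only wells without cells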)
How it was run: as §2

[8] = Quantitative High-Throughput drug screen in 47 multiple myeloma cell lines against the NCATS MIPE library collection: Karpas620_DSMZ cell viability assay (AID 1918959); also: nearly all actives have a fitted effect of over 30% in size; also: potency is read from the fitted curve at half-maximal effect;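 as to viability (% of DMSO): 100% = DMSO-only wells and 0% = cell-free media-only wells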
How it was run: as §1

[9] = Quantitative High-Throughput drug screen in 47 multiple myeloma cell lines against the NCATS MIPE library collection: KMM1_JCRB cell viability assay (AID 1918960); also: nearly all actives have a fitted effect of over 30% in size; also: potency is read from the fitted curve at half-maximal effect
How it was run: as §3

[10] = Quantitative High-Throughput drug screen in 47 multiple myeloma cell lines against the NCATS MIPE library collection: Karpas417_ECACC cell viability assay (AID 1918961); settings: Karpas417 myeloma viability, CellTiter-Glo ATP luminescence, 48 h; viability (% of DMSO): at 45.8 µM (top of the series); also: potency is read from the fitted curve at half-maximal effect;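 as to viability (% of DMSO): 100% = DMSO only wells and 0% = media only wells without cells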
How it was run: (§4)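 Inhibition of cell viability is measured here. Each line was plated at 500 cells per well, treated with MIPE 4.0 drugs, kept 48 hours at 37C, then assayed for ATP content by CellTiter-Glo luminescence.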

[11] = Quantitative High-Throughput drug screen in 47 multiple myeloma cell lines against the NCATS MIPE library collection: JIM3_ECACC cell viability assay (AID 1918963; also: potency is read from the fitted curve at half-maximal effect; nearly all actives have a fitted effect of over 35% in size)
How it was run: as §1

[12] = Quantitative High-Throughput drug screen in 47 multiple myeloma cell lines against the NCATS MIPE library collection: JIM1_ECACC cell viability assay (AID 1918964; also: potency is read from the fitted curve at half-maximal effect)
How it was run: as §2

[13] = Quantitative High-Throughput drug screen in 47 multiple myeloma cell lines against the NCATS MIPE library collection: INA6_PLB cell viability assay (AID 1918965; also: potency is read from the fitted curve at half-maximal effect; nearly all actives have a fitted effect of over 55% in size)
How it was run: as §4

[14] = Quantitative High-Throughput drug screen in 47 multiple myeloma cell lines against the NCATS MIPE library collection: JJN3_DSMZ cell viability assay (AID 1918966; also: potency is read from the fitted curve at half-maximal effect; nearly all actives have a fitted effect of over 50% in size)
How it was run: as §2

[15] = Quantitative High-Throughput drug screen in 47 multiple myeloma cell lines against the NCATS MIPE library collection: H1112_PLB cell viability assay (AID 1918967)
How it was run: as §2

[16] = Quantitative High-Throughput drug screen in 47 multiple myeloma cell lines against the NCATS MIPE library collection: KMS27_JCRB cell viability assay (AID 1918970); also: nearly all actives have a fitted effect of over 30% in size; also: potency is read from the fitted curve at half-maximal effect;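 as to viability (% of DMSO): 100% = DMSO-only wells and 0% = media-only wells without cells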
How it was run: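 ATP-based viability (CellTiter-Glo luminescence) is measured in cells treated 48 h with approved and investigational drugs at 37 °C. Controls are DMSO-only wells for full viability and media-only wells for none.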

[17] = Quantitative High-Throughput drug screen in 47 multiple myeloma cell lines against the NCATS MIPE library collection: KMS12BM_JCRB cell viability assay (AID 1918971); also: potency is read from the fitted curve at half-maximal effect; nearly all actives have a fitted effect of over 35% in size
How it was run: as §2

[18] = Quantitative High-Throughput drug screen in 47 multiple myeloma cell lines against the NCATS MIPE library collection: KMS12PE_JCRB cell viability assay (AID 1918972); also: nearly all actives have a fitted effect of over 30% in size; also: potency is read from the fitted curve at half-maximal effect;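 as to viability: 100% = DMSO only wells and 0% = wells with media alone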
How it was run: as §4

[19] = Quantitative High-Throughput drug screen in 47 multiple myeloma cell lines against the NCATS MIPE library collection: Karpas25_ECACC cell viability assay (AID 1918968; also: potency is read from the fitted curve at half-maximal effect; nearly all actives have a fitted effect of over 35% in size)
How it was run: as §2

[20] = Quantitative High-Throughput drug screen in 47 multiple myeloma cell lines against the NCATS MIPE library collection: KHM11_PLB cell viability assay (AID 1918962)
How it was run: as §1

CCc1c2c(nc3ccc(O)cc13)-c1cc3c(c(=O)n1C2)COC(=O)[C@]3(O)CC
active: Potency [2] 590 nM | Potency [3] 37.2 nM | Potency [4] 187 nM | Potency [5] 11.8 nM | Potency [6] 187 nM | Potency [7] 1660 nM | Potency [8] 743 nM | Potency [9] 132 nM | Potency [10] 332 nM | Potency [11] 526 nM | Potency [12] 37.2 nM | Potency [13] 1 nM | Potency [14] 332 nM | Potency [15] 46.9 nM | Potency [16] 5.9 nM | Potency [17] 66.2 nM | Potency [18] 187 nM
inactive: Potency [1]

CC(C)c1nn(-c2c(Cl)cccc2Cl)c2nc(Cc3ccc(OCCO)cc3)[nH]c(=O)c12
inactive: Potency [1] | Potency [5] | Potency [7] | Potency [8] | Potency [9] | Potency [10] | Potency [16] | Potency [18]
active: Potency [2] 105 nM | Potency [3] 166 nM | Potency [4] 132 nM | Potency [6] 118 nM | Potency [11] 166 nM | Potency [13] 83.3 nM | Potency [14] 83.3 nM | Potency [15] 235 nM | Potency [19] 37.2 nM | Potency [17] 74.3 nM

C=CC(=O)N1CCC[C@@H](n2nc(-c3ccc(Oc4ccccc4)cc3)c3c(N)ncnc32)C1
inactive: Potency [1]

C[C@@H](Oc1cc(-c2cnn(C3CCNCC3)c2)cnc1N)c1c(Cl)ccc(F)c1Cl
active: Potency [2] 18700 nM | Potency [3] 2090 nM | Potency [4] 18700 nM | Potency [5] 18700 nM | Potency [6] 8330 nM | Potency [7] 11800 nM | Potency [8] 14800 nM | Potency [9] 13200 nM | Potency [10] 2640 nM | Potency [20] 3720 nM | Potency [11] 8330 nM | Potency [12] 3720 nM | Potency [13] 4690 nM | Potency [15] 11800 nM | Potency [19] 2350 nM | Potency [16] 26400 nM | Potency [17] 16600 nM | Potency [18] 6620 nM
inactive: Potency [1]

CC(=O)c1c(C)c2cnc(Nc3ccc(N4CCNCC4)cn3)nc2n(C2CCCC2)c1=O
active: Potency [2] 18700 nM | Potency [3] 23500 nM | Potency [4] 18700 nM | Potency [5] 16600 nM | Potency [6] 14800 nM | Potency [7] 14800 nM | Potency [8] 26400 nM | Potency [9] 20900 nM | Potency [10] 16600 nM | Potency [20] 23500 nM | Potency [11] 18700 nM | Potency [12] 5900 nM | Potency [13] 18700 nM | Potency [14] 23500 nM | Potency [15] 23500 nM | Potency [19] 11800 nM | Potency [16] 26400 nM | Potency [17] 833 nM | Potency [18] 23500 nM
inactive: redox activity (% of DA3003) [1] -5.59% [at 6.41 µM]

COc1cc2c(cc1-c1c(C)noc1C)ncc1[nH]c(=O)n([C@H](C)c3ccccn3)c12
active: Potency [2] 833 nM | Potency [3] 418 nM | Potency [4] 10500 nM | Potency [5] 332 nM | Potency [6] 332 nM | Potency [7] 296 nM | Potency [8] 5900 nM | Potency [9] 5900 nM | Potency [10] 148 nM | Potency [11] 18700 nM | Potency [12] 5900 nM | Potency [13] 264 nM | Potency [15] 20900 nM | Potency [16] 3720 nM | Potency [17] 833 nM | Potency [18] 833 nM
inactive: Potency [1]

Cc1cc(Nc2ncnc3ccc(-c4ccc(CNCCS(C)(=O)=O)o4)cc23)ccc1Oc1ccn2ncnc2c1
active: Potency [2] 18700 nM | Potency [3] 1660 nM | Potency [4] 20900 nM | Potency [5] 935 nM | Potency [6] 11800 nM | Potency [7] 2350 nM | Potency [8] 5260 nM | Potency [9] 1180 nM | Potency [20] 6620 nM | Potency [11] 9350 nM | Potency [12] 5260 nM | Potency [13] 1870 nM | Potency [14] 18700 nM | Potency [15] 6620 nM | Potency [16] 2640 nM | Potency [17] 18700 nM | Potency [18] 5260 nM
inactive: Potency [1]

COc1cc2nccc(Oc3ccc(NC(=O)C4(C(=O)Nc5ccc(F)cc5)CC4)cc3)c2cc1OC
active: Potency [2] 26400 nM | Potency [3] 18700 nM | Potency [4] 2960 nM | Potency [5] 1870 nM | Potency [6] 16600 nM | Potency [7] 2960 nM | Potency [8] 5260 nM | Potency [9] 2960 nM | Potency [11] 14800 nM | Potency [14] 1660 nM | Potency [15] 11800 nM | Potency [19] 5260 nM | Potency [16] 4690 nM | Potency [17] 11800 nM | Potency [18] 7430 nM
inactive: Potency [1] | Potency [10]

C#Cc1cccc(Nc2ncnc3cc(OC)c(OCCCCCCC(=O)NO)cc23)c1
active: Potency [2] 74.3 nM | Potency [3] 66.2 nM | Potency [4] 469 nM | Potency [5] 52.6 nM | Potency [6] 118 nM | Potency [7] 74.3 nM | Potency [8] 74.3 nM | Potency [9] 52.6 nM | Potency [11] 2350 nM | Potency [12] 66.2 nM | Potency [13] 16.6 nM | Potency [15] 296 nM | Potency [19] 52.6 nM | Potency [16] 74.3 nM | Potency [17] 66.2 nM | Potency [18] 148 nM
inactive: Potency [1]

CCS(=O)(=O)c1cccc(-c2cc(C(=O)NC3CCN(C)CC3)c(C)c3[nH]c4ncc(C)cc4c23)c1
active: Potency [2] 2350 nM | Potency [3] 662 nM | Potency [4] 2640 nM | Potency [5] 9350 nM | Potency [6] 2090 nM | Potency [7] 3320 nM | Potency [8] 1660 nM | Potency [9] 2960 nM | Potency [20] 526 nM | Potency [11] 935 nM | Potency [12] 935 nM | Potency [13] 418 nM | Potency [14] 1660 nM | Potency [15] 4690 nM | Potency [19] 1180 nM | Potency [16] 1320 nM | Potency [17] 5900 nM | Potency [18] 3320 nM
inactive: Potency [1]
